Screening data as filed in PubChem.
The list is not random: actives were taken first. Their share in the collection is about 3.2%.
PHOSPHO1 block = inhibitors of human PHOSPHO1 phosphatase. Q8TCT1. recombinant PHOSPHO1, absorbance phosphatase assay. inhibition, % at 13.3 µM. 290,000 tested, 1.1% active; in the data active = inhibition above about 60%
ANO1 activ = mouse TMEM16A channel activation, primary screen; Q8BHY3; HEK293 TMEM16A/YFP-H148Q/I152L, iodide quench fluorescence; hits give low values; B-score at 10 µM; 340,000 tested, 0.3% active; AID 623877;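 active = fluorescence-ratio B-score plate-corrected deviation score at least 3 library SD below zero, with starting fluorescence score within 5 deviations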;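 note: channel opened by trigger with iodide after compound preincubation; score built on the fluorescence ratio of max minus min over baseline; more negative score means more quench and so TMEM16A activation or potentiation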
Target sequence (Q8BHY3 whole entry, looked up): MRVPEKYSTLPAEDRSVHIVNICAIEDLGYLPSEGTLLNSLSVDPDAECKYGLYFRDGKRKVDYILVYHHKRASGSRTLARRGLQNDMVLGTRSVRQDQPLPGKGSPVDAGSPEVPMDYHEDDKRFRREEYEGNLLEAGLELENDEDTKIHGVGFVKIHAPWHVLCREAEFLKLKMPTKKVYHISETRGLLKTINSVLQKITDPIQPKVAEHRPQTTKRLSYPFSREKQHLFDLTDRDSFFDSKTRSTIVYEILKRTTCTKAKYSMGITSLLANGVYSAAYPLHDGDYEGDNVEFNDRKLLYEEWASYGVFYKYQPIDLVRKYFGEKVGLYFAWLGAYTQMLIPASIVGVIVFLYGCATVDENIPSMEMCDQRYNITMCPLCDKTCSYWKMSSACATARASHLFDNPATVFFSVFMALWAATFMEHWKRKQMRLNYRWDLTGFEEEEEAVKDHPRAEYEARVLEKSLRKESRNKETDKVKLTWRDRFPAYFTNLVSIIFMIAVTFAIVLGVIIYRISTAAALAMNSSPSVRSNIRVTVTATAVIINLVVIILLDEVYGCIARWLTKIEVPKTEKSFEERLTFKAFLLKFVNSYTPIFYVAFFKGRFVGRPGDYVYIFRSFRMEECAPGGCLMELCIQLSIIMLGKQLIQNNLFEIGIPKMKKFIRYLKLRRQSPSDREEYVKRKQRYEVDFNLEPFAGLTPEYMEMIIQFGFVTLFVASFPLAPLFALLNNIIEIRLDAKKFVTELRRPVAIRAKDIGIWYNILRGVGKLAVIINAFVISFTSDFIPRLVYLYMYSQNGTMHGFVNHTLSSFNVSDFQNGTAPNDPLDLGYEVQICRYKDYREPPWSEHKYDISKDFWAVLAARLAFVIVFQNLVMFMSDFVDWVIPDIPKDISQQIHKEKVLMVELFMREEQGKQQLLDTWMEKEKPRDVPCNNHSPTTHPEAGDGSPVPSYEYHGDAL
HDAC3 inh = inhibitors of human histone deacetylase 3 | O15379 | recombinant HDAC3, fluorogenic peptide/trypsin coupled, fluorescence | inhibition, % at 8.3 µM | 320,000 tested, 0.15% active; in the data active = inhibition above about 26%, passing the limit was not always enough; inconclusive = no clear call, values can overlap the other calls
TMEM16A inh = blocks the mouse calcium-activated chloride channel TMEM16A; Q8BHY3; HEK293 TMEM16A/YFP iodide influx fluorescence, ionomycin; normalized B-score (activity score, 25-100; higher = stronger inhibition) at 10 µM; 310,000 tested, 1.2% active;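 active = ratio plate-corrected score three or more library SD toward inhibition, starting fluorescence score within five deviations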;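 note: score derived from kinetic fluorescence span divided by baseline fluorescence per well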
CHT inh = human CHT choline transport inhibition. Q9GZV3. CHT-expressing cells, membrane potential dye, choline response; hits give low values. B-score at 10 µM. 310,000 tested, 0.86% active. AID 488975;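 active = B-score over 3 SD under the library average, and starting fluorescence ratio not unusually high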;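 note: choline stimulus applied at its EC90 after an EC20 pre-addition; B-score computed on integrated fluorescence ratio after choline addition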
CHT PAM = allosterically activates the human high affinity choline transporter. Q9GZV3. CHT-expressing cells, membrane potential dye, choline EC20; hits give high values; LV-AA mutant CHT in HEK293 cells. B-score at 10 µM. 310,000 tested, 0.49% active;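 active = initial fluorescence not abnormally high and integrated response B-score, plate-corrected, over 3 SD above library mean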
Of the large screens only hits and unclear results are named; the others gave an inactive call.

O=C(c1cc(-c2cccc(Cl)c2)nc2ccccc12)N1CCCC1	PHOSPHO1 block 62.4
O=[N+]([O-])c1ccc(NNC(=S)Nc2ccccc2)cc1	PHOSPHO1 block 86
O=C1C2C3CCC(C3)C2C(=O)N1c1ccc(OS(=O)(=O)c2ccccc2)cc1 (stereo not drawn)	PHOSPHO1 block 60
CC(C)c1ccc(/C=C2\C(=N)N3N=C(CC(=O)N4CCCCC4)SC3=NC2=O)cc1	none
Cc1ccc(C2=[N+]([O-])C3(CCCCC/C3=N\NC(N)=S)N(O)C2(C)C)o1 (stereo not drawn)	none (no result: ANO1 activ)
O=c1c2ccccc2nc(COc2ccccc2)n1/N=C/c1cn[nH]c1-c1ccccc1	ANO1 activ -6.5
CCn1c(CSc2nc3ccccc3s2)nnc1SCC(=O)c1ccc(O)c(O)c1	PHOSPHO1 block 86
COc1ccc(NC(=S)NNC(=O)C(C)n2nc(C)c([N+](=O)[O-])c2C)cc1 (stereo not drawn)	PHOSPHO1 block 68
COc1cc(CNC(C)C)ccc1OCC(=O)Nc1cccc2ccccc12	PHOSPHO1 block 61
COc1ccccc1CN1C[C@@H]2C[C@@H](C3=Cc4cccc(OC)c4OC3)N3CCC[C@@]23C1=O	ANO1 activ -4.7
COc1cccc(CN2CCNC(=O)C2CC(=O)N(Cc2cnn(C)c2)C(C)C)c1 (stereo not drawn)	ANO1 activ -7.6
CCc1cccc(NC(=S)N2CCC(c3ccccc3)C2)c1 (stereo not drawn)	ANO1 activ -5.7
C=CCn1c(Cc2cccc3ccccc23)n[nH]c1=S	none
C=CCn1c(COc2ccc(Cl)cc2)nnc1SCC(=O)NCC(=O)OCC	PHOSPHO1 block 100
N#Cc1cccc(C(c2nnnn2C2CCCC2)N2CCCCCC2)c1 (stereo not drawn)	PHOSPHO1 block 62, HDAC3 inh inconclusive
Cc1ccc2sc(NNC(=O)c3cc(=O)c4ccccc4o3)nc2c1C	TMEM16A inh 100
CCN(CC)C(=S)SSC(=S)N(CC)CC	PHOSPHO1 block 89
CC(=O)c1c(C)[nH]c(C(=O)OCC(=O)c2c(N)n(CC(C)C)c(=O)n(C)c2=O)c1C	none (no result: PHOSPHO1 block, TMEM16A inh, CHT inh, CHT PAM)
C=CC[C@@H](CC(=O)N(CCO)Cc1ccccc1)C(=O)NC[C@@H](OC(=O)[C@@H](CC=C)CC(=O)OC(C)(C)C)c1ccccc1	none (no result: PHOSPHO1 block, TMEM16A inh, CHT inh, CHT PAM)
O=C(OCC(=O)N(Cc1ccccc1)Cc1ccccc1)c1ccccc1O	HDAC3 inh inconclusive (no result: PHOSPHO1 block, TMEM16A inh, CHT inh, CHT PAM)
C=C1CCN(c2ccc(C(=O)NCCC)cc2[N+](=O)[O-])CC1	ANO1 activ -6.4 (no result: PHOSPHO1 block)
O=C(Nc1ccc(Cl)cc1)[C@@H]1[C@@H]2C(=O)N(c3ccc4ccccc4c3)C(=O)[C@@H]2[C@H]2C=CC=NN21	PHOSPHO1 block 76 (no result: HDAC3 inh)
CCOc1ccc(CCNC(=O)CCC(=O)N2CCOc3ccc(C)cc32)cc1OCC	ANO1 activ -14
COc1ccc(OC)c(NC(=O)C23CC4CC(C2)CC(n2cnc(Br)n2)(C4)C3)c1	none
O=C(c1ccccc1)N1N=C(C(F)(F)F)CC1(O)c1ccc(F)cc1 (stereo not drawn)	TMEM16A inh 100
O=C(Nc1nc(-c2ccccn2)cs1)c1ccc(-c2ccccc2F)o1	none (no result: PHOSPHO1 block, TMEM16A inh, CHT inh, CHT PAM)
Cc1ccc(C(=O)Nc2cc(Cl)ccc2-n2cncn2)o1	none (no result: PHOSPHO1 block, HDAC3 inh)
CC1Cc2ccccc2N1C(=O)CSc1nnnn1C(C)C (stereo not drawn)	PHOSPHO1 block 62.3
COc1ccccc1NC(=O)Cc1csc(NC(=S)Nc2ccc(C)cc2)n1	none
COc1cc(C(=O)NC2Cc3ccccc3C2)ccc1OC1CCN(C(C)=O)CC1	none
Cc1ccc(-c2nn(CCC(=O)NC(C)C)c(=O)c3ccccc23)cc1	none
COc1ccc(Nc2nc(-c3sc(N)nc3C)cs2)cc1	PHOSPHO1 block 68.3
Cc1ccc(N2C(=O)[C@@H]3[C@H](C2=O)C2c4ccccc4C=CN2[C@@H]3C(=O)c2ccco2)cc1 (stereo partly drawn)	PHOSPHO1 block 74 (no result: HDAC3 inh, TMEM16A inh, CHT inh, CHT PAM)
O=C(NC1CCN(Cc2ccccc2)CC1)c1ccc(S(=O)(=O)NCc2ccco2)cc1	none
CN1CCN(S(=O)(=O)c2cccc(C(=O)NC3CCCC3)c2)CC1	none (no result: PHOSPHO1 block)
NS(=O)(=O)c1ccc(NC(=S)NCCc2ccccc2)cc1	none
CCCSc1nnc(CSc2nc3ccccc3s2)n1-c1ccccc1	TMEM16A inh 100
O=C(CSc1nccn1-c1ccc(Cl)cc1)NCc1ccc2c(c1)OCO2	PHOSPHO1 block 68
